Columns and labels:
[1] = qHTS profiling of the MIPE4 collection as inhibitors of Plasmodium falciparum (3D7) proliferation (AID 743344);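 further: scaled between DMSO vehicle wells and 0.29 µM artemisinin as full inhibition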; conditions: P. falciparum 3D7 in erythrocytes, SYBR Green DNA fluorescence, 72 h; at 28.5 µM unless noted
Procedure, shortened: (§1)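 Parasite DNA was quantified by SYBR Green I fluorescence (ex 485, em 535 nm) after overnight lysis in saponin/Triton buffer at room temperature. Cultures at 0.3% parasitemia and 2.5% hematocrit were first exposed to compound for 72 h at 37 C; signals were normalised to artemisinin (0.29 uM) and vehicle wells.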

[2] = qHTS profiling of the MIPE4 collection as inhibitors of Plasmodium falciparum (DD2) proliferation (AID 743345); conditions: P. falciparum Dd2 in erythrocytes, SYBR Green DNA, 72 h; at 28.5 µM unless noted
Procedure, shortened: as §1

[3] = qHTS profiling of the MIPE4 collection as inhibitors of Plasmodium falciparum (DD2) proliferation (Rep 2) (AID 743346); conditions: P. falciparum Dd2 in erythrocytes, SYBR Green DNA, 72 h; at 28.5 µM unless noted
Procedure, shortened: as §1

[4] = qHTS profiling of the MIPE4 collection as inhibitors of Plasmodium falciparum (HB3) proliferation (AID 743347);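 further: plate controls were DMSO vehicle wells for no effect and artemisinin wells for full effect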; conditions: P. falciparum HB3 in erythrocytes, SYBR Green DNA, 72 h; at 28.5 µM unless noted
Procedure, shortened: as §1

[5] = High-throughput drug toxicity screening in the BPDCN cell line Gen2.2 (AID 1224824); conditions: Gen2.2 BPDCN cells; at 45.8 µM (top of the series) unless noted;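 further: cells exposed to compounds for 48 h before reading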
Procedure, shortened: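 Seed 500 exponentially growing Gen2.2 cells/well; add compounds by pin tool; incubate 48 h, 37 °C, 5% CO2; add CellTiter-Glo, 15 min RT; read luminescence. % activity vs DMSO (100%) and bortezomib (0%).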

[6] = High-throughput drug toxicity screening in the BPDCN cell line Cal-1 (AID 1224825); conditions: Cal-1 BPDCN cell viability, qHTS; at 45.8 µM (top of the series) unless noted
Procedure, shortened: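 CellTiter-Glo luminescence after 48 h compound exposure; percent activity scaled with DMSO as 100% and bortezomib (9.2 uM final) as 0%. Cal-1 cells seeded at 500/well in RPMI, 10% FBS, no phenol red.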

SMILES	parasite growth, % of DMSO control [1]	parasite growth remaining, % of DMSO control (lower = more inhibition) [2]	parasite growth, % of control (lower = inhibition) [3]	growth, % of control [4]	cell viability, % of control (lower = more cytotoxic) [5]	viability (% of control) [6]
Cc1cn2cc(C(=O)N(C)CCO)cc(N[C@@H]3CCOc4cccc(C)c43)c2n1	33.4%	86.7%	47.2%	47.6%	152%	114%
COc1c(OCCCN2CCOCC2)ccc2c3n(c(=NC(=O)c4cnc(N)nc4)nc12)CCN3	7.6% [at 9.64 µM]	12% [at 9.64 µM]	16.8% [at 9.64 µM]	3.45% [at 9.64 µM]	37.7% [at 23.2 µM]	69.2% [at 23.2 µM]
COc1cc(C)c(Sc2cnc(NC(=O)c3ccc(CNC(C)C(C)C)cc3)s2)cc1C(=O)N1CCN(C(C)=O)CC1 (stereo unspecified)	16.2%	16%	18.9%	4.37%	140%	6.82%
C1=CCOCc2cc(ccc2OCCN2CCCC2)Nc2nccc(n2)-c2cccc(c2)OCC1	5.07%	5.48%	15.5%	5.8%	8.21%	5.28%
CCN(CC)CCNC(=O)c1ccc2nc(-c3ccccc3)c(-c3ccc(CN4CCC(n5c(=O)[nH]c6ccccc65)CC4)cc3)nc2c1	4.56%	5.78%	19.4%	8.22%	1.68%	0.965%
CC(O)C1C(=O)N2C(C(=O)O)=C(SC3CNC(C(=O)N(C)C)C3)C(C)C12 (stereo unspecified)	87.4%	93.4%	82.6%	75.4%	120%	98.9%
Cc1coc2c1C(=O)C(=O)c1c-2ccc2c1CCCC2(C)C	5.71%	9.98%	26.2%	4.66%	93.2%	83.1%
CC[C@@]1(O)C(=O)OCc2c1cc1n(c2=O)Cc2cc3cc(O)ccc3nc2-1	13.5%	12.6%	16.8%	5.75%	4.43%	3.68%
CC(C)(O)c1cc2nc(-c3cnc(N)nc3)nc(N3CCOCC3)c2s1	10.6%	10.4%	10%	2.52%	33.5%	24%
Cc1c(C)n(Cc2ccc(-c3ccccc3C(=O)O)cc2)c2ccc(C(=O)N[C@@H](C)c3ccc([N+](=O)[O-])cc3)cc12	25.4%	30.3%	20.8%	7.19%	21.6%	8.82%
Cn1cc(-c2ccncc2)c(-c2ccc(OCc3ccc4ccccc4n3)cc2)n1	83.3%	98.3%	82.2%	65.2%	56.4%	38.2%
COc1cc2c(cc1-c1c(C)noc1C)ncc1[nH]c(=O)n([C@H](C)c3ccccn3)c12	67.1%	97.3%	86.2%	74.1%	65.5%	7.22%
CC[C@H]1CN2CCc3cc(OC)c(OC)cc3[C@H]2C[C@@H]1C[C@@H]1NCCc2cc(OC)c(OC)cc21	4.96%	6.45%	7.29%	3.29%	8.8%	6.78%
Cn1c(CNc2ccc(C(=N)N)cc2)nc2cc(C(=O)N(CCC(=O)O)c3ccccn3)ccc21	98.6% [at 9.64 µM]	91.9% [at 9.64 µM]	86.3% [at 9.64 µM]	87.7% [at 9.64 µM]	125% [at 23.2 µM]	105% [at 23.2 µM]
COC(=O)Nc1ccc(-c2nc(N3CCOCC3)c3cnn(C4CCN(Cc5cccnc5)CC4)c3n2)cc1	5.62%	7.48%	9.27%	4.59%	4.27%	3.04%
COc1ccc(CC2c3cc(OC)c(OC)cc3CC[N+]2(C)CCC(=O)OCCCCCOC(=O)CC[N+]2(C)CCc3cc(OC)c(OC)cc3C2Cc2ccc(OC)c(OC)c2)cc1OC (stereo unspecified)	57.8% [at 5.51 µM]	93.6% [at 5.51 µM]	58.2% [at 5.51 µM]	85.6% [at 5.51 µM]	45.2% [at 5.15 µM]	99% [at 5.15 µM]
Nc1ccc(S(=O)(=O)Nc2ncccn2)cc1	92.1%	105%	69.1%	63.8%	115%	103%
CCCCOc1c(C(=O)c2c(F)cc(C)cc2F)cnc2n[nH]cc12	71.2%	98.1%	43.3%	92.5%	8.67%	26.5%
COc1cc2c(NC3CCN(C(C)C)CC3)nc(C3CCCCC3)nc2cc1OCCCN1CCCC1	5.09%	6.68%	10.3%	4.41%	9.63%	4.14%
CCc1c2c(nc3ccc(O)cc13)-c1cc3c(c(=O)n1C2)COC(=O)[C@]3(O)CC	13.6%	12.1%	19.1%	11.3%	6.79%	5.47%
CNC(=O)c1c(F)cccc1Nc1nc(Nc2cc3c(cc2OC)CCN3C(=O)CN(C)C)nc2[nH]ccc12	3.51%	6.69%	6.76%	2.27%	5.55%	2.8%
O=C(CCCCCCC(=O)Nc1ccc([C@H]2O[C@@H](CSc3nc(-c4ccccc4)c(-c4ccccc4)o3)C[C@@H](c3ccc(CO)cc3)O2)cc1)NO	5.18%	6.85%	7.19%	6.35%	9.13%	4.48%
Cc1ccc2nc(NC(=O)CSc3nc4c(c(=O)n3-c3ccccc3)SCC4)sc2c1	29.9%	82.9%	72.4%	42.3%	120%	15.8%
C=CC(=O)Nc1cccc(Oc2nc(Nc3ccc(N4CCN(C)CC4)cc3)ncc2Cl)c1	8.39%	16.8%	34.6%	5.58%	8.16%	2.81%
NCC(=O)Nc1ccc(-n2nc(C(F)(F)F)cc2-c2ccc3c(ccc4ccccc43)c2)cc1	5.62%	8.46%	12.2%	4.19%	1.18%	0.933%
COc1cc(C(=O)N2CCC(N3CCN(C)CC3)CC2)ccc1Nc1ncc2c(n1)N(C)c1ccccc1C(=O)N2C	5.57%	7.18%	19.7%	5.31%	2.17%	3.29%
